Screening data: PubChem, National Center for Advancing Translational Sciences (NCATS)
HP1b chromo inh = HTS for Inhibitors of HP1-beta Chromodomain Interactions with Methylated Histone Tails; AlphaScreen HP1-beta / biotin-H3K9me3 peptide binding; Potency, µM (series often up to 114 µM), for the others: at the highest dose activity change, negative = inhibition, usual class: inhibitors; actives 0.56% (n = 390,000); also: nearly all actives have a fitted effect of over 70% in size
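AlphaScreen: HP1-beta (50 nM) preformed 30 min with biotin-H3(1-18)K9me3 peptide (50 nM) in PBS pH 7.4, 0.01% Tween-20. Compound added for 30 min at RT, then streptavidin donor/nickel chelate acceptor beads (10 ug/mL) for 30 min.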
BAZ2B block = qHTS Assay for Inhibitors of BAZ2B; Bromodomain adjacent to zinc finger domain protein 2B (Homo sapiens), Q9UIF8; AlphaScreen BAZ2B-H3K14Ac peptide displacement; Potency, µM (series often up to 114 µM), for the others: top-dose activity change, negative = inhibition, most hits filed as inhibitors; actives 4.4% (n = 360,000); also: % is scaled to controls: 0 for no effect and ±100 for the full control effect; nearly all actives have a fitted effect of over 60% in size
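AlphaScreen luminescence quantifies BAZ2B engagement of H3K14Ac peptide; the protein and biotinylated peptide are both at 50 nM final, buffer PBS pH 7.4 with 0.01% Tween-20, all steps at room temperature.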
GLS inh = qHTS for Inhibitors of Glutaminase (GLS) | actives 0.21% (n = 410,000) | Potency, µM (top dose mostly 45.5 µM), for inactives: top-dose activity change, negative = inhibition, hits mostly inhibitors | Glutaminase kidney isoform, mitochondrial (Homo sapiens), O94925 | GLS enzymatic activity, qHTS titration | AID 624170, 2012; also: % is scaled to controls: 0 for no effect and ±100 for the full control effect
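Enzyme dispensed in phosphate buffer (45 mM, pH 8.2, 0.02% Tween-20), compounds pinned in, then 1 mM L-glutamine solution and the glutamate oxidase–HRP–Amplex Red mix added; fluorescence read immediately and again after 30 min at room temperature.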
JMJD2A Tudor inh = qHTS Assay for Inhibitors of JMJD2A-Tudor Domain. Potency, µM (titrated, usually from 114 µM), inactives show top-dose activity change, negative = inhibition, hits mostly inhibitors. actives 4.4% (n = 390,000). Lysine-specific demethylase 4A (Homo sapiens), O75164. AlphaScreen JMJD2A-Tudor / H3K4me3 peptide binding; also: % is scaled to controls: 0 for no effect and ±100 for the full control effect; nearly all actives have a fitted effect of over 50% in size
Target sequence (O75164 whole entry, looked up, the tested form may be a part): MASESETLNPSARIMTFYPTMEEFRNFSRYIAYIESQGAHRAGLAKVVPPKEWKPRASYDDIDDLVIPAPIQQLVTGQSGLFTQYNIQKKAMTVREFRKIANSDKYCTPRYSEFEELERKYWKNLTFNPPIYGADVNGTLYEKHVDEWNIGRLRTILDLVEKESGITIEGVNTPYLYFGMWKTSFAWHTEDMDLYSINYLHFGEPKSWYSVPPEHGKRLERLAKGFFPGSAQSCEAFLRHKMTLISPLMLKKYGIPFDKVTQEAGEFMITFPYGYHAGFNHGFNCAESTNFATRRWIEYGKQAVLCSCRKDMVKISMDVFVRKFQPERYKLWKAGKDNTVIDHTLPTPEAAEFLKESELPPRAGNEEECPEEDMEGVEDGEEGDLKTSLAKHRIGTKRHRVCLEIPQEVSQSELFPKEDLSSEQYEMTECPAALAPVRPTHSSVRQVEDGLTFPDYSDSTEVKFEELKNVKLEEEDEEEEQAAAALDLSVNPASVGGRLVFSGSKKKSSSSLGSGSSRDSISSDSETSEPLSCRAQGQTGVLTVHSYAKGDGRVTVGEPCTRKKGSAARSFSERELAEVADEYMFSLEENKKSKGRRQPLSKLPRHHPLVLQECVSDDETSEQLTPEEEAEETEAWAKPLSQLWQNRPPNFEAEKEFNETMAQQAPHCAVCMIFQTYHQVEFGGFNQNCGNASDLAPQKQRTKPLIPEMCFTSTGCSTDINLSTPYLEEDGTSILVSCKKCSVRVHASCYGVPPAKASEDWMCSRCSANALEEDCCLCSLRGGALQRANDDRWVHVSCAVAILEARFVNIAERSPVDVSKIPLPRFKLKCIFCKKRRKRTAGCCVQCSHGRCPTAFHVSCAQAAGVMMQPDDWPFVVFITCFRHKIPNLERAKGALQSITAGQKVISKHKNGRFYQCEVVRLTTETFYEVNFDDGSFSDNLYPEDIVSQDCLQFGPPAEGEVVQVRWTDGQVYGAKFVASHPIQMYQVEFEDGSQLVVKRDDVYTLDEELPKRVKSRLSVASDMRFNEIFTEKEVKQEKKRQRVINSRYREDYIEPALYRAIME
G9a block = qHTS Assay for Inhibitors of Histone Lysine Methyltransferase G9a; Histone-lysine N-methyltransferase EHMT2 (Homo sapiens), Q96KQ7; G9a H3K9 monomethylation, AlphaScreen, 2 h; Potency, µM (top dose mostly 102 µM), without a hit: at the top dose activity, negative = inhibition, actives largely listed as inhibitors; actives 8.8% (n = 350,000); AID 504332, 2011; also: % is scaled to controls: 0 for no effect and ±100 for the full control effect; nearly all actives have a fitted effect of over 75% in size
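Signal arises when biotinylated H3K9 peptide, once monomethylated, bridges streptavidin donor and antibody-captured acceptor beads. Enzyme at 20 nM was preincubated 15 min with test compounds; peptide 500 nM and SAM 20 uM then reacted for 2 h.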
Starred values were filed as active, the others as inactive; [ ] = another dose, or the depositor's remark. In the library only some 10% were active in any assay of this set; here they are far more common. Calls follow the shape of the dose curve; as a rule, active = well fitted curve in the direction sought with a large enough effect; inconclusive = small, poorly fitted or top-dose-only effect, or another doubt; inactive = no such curve, though single readings can be large; an effect the other way counts as inactive or inconclusive. Potency is read from the fitted curve at half-maximal effect.

Results for O=C(O)COc1ccccc1C(Nc1cccnc1)c1cc(Cl)c2cccnc2c1O (centres undefined) ?
HP1b chromo inh: inconclusive; BAZ2B block: 20µM*; GLS inh: 35.9%; JMJD2A Tudor inh: 22.4µM*; G9a block: 2.82µM*

Results for O=C(CSc1nnc(NC(=O)C2CC(=O)N(c3ccc(F)cc3)C2)s1)NC1CCCC1 (centres undefined) ?
HP1b chromo inh: 41.2%; BAZ2B block: -18.7%; GLS inh: 7.7%; JMJD2A Tudor inh: -15.3%; G9a block: 25.1µM*

Results for CCOc1cc2nc3c4ccccc4n(C)c3nc2cc1OCC ?
HP1b chromo inh: 73.3%; BAZ2B block: 43.4%; GLS inh: 0.1%; JMJD2A Tudor inh: -15.0%; G9a block: -7.2%

How did Cc1noc(NS(=O)(=O)c2ccc(NC(=O)c3cnc4scc(C)n4c3=O)cc2)c1C do in these assays?
HP1b chromo inh: 7.0%; BAZ2B block: -8.1%; GLS inh: 1.7%; JMJD2A Tudor inh: inconclusive; G9a block: 50.1µM*

What do the screens show for `CC(=O)NS(=O)(=O)c1ccc(NC(=S)NC(=O)c2ccco2)cc1`?
HP1b chromo inh: 57.1%; BAZ2B block: 4.5%; GLS inh: 30.9%; JMJD2A Tudor inh: -17.7%

What do the screens show for `N#Cc1ccsc1NC(=O)C1CCN(C(=O)c2ccc(Cl)cc2)CC1`?
HP1b chromo inh: 20.2%; BAZ2B block: -33.6%; GLS inh: -1.0%; JMJD2A Tudor inh: -17.2%; G9a block: 50.1µM*

Results for COc1ccc(C(CCNC(C)c2ccccc2)C(C)C)cc1 (centres undefined) ?
HP1b chromo inh: 34.1%; BAZ2B block: -1.1%; GLS inh: -0.9%; JMJD2A Tudor inh: 0.0%

Results for CC(Oc1cccc(Cl)c1)C(=O)N(C)CC(=O)Nc1ccc(N2CCOCC2)cc1 (centres undefined) ?
HP1b chromo inh: 6.1%; BAZ2B block: -2.1%; GLS inh: 23.4%; JMJD2A Tudor inh: -10.3%; G9a block: 39.8µM*

How did CSc1nc2c(cc1C#N)CCCCC2 do in these assays?
HP1b chromo inh: 57.2%; BAZ2B block: 64.4%; GLS inh: -8.1%; JMJD2A Tudor inh: 41.4%; G9a block: -5.6%[59 µM]

Results for CC(C)(C)OC(=O)N1CCC(C(=O)N2CCCCCC2)CC1 ?
HP1b chromo inh: 28.4%; BAZ2B block: 1.2%; GLS inh: 2.4%; JMJD2A Tudor inh: -6.8%; G9a block: -2.1%[59 µM]

Results for Cc1ccc(N/N=C(\C#N)C(=O)c2ccsc2)cc1 ?
HP1b chromo inh: -17.4%; BAZ2B block: inconclusive; GLS inh: 17.0%; JMJD2A Tudor inh: 35.5µM*; G9a block: inconclusive

What do the screens show for `C/C(=N/NS(=O)(=O)c1ccc(C)cc1)c1c(O)c2ccccc2oc1=O`?
HP1b chromo inh: 15.0%; BAZ2B block: -18.3%; GLS inh: 0.0%; JMJD2A Tudor inh: -12.8%; G9a block: 50.1µM*

What do the screens show for `COc1ccc(S(=O)(=O)NCCCN2CCOCC2)cc1F`?
HP1b chromo inh: 21.8%; BAZ2B block: -3.1%; GLS inh: -12.6%; JMJD2A Tudor inh: -9.6%; G9a block: 14.0%

What do the screens show for `Cc1cc(SCC(=O)N/N=C/c2ccc(O)c(O)c2)nc2ccccc12`?
HP1b chromo inh: inconclusive; BAZ2B block: 44.7µM*; GLS inh: inconclusive; JMJD2A Tudor inh: inconclusive

Results for COc1nc(-c2ccc(Cl)cc2)ccc1-c1noc(-c2ccco2)n1 ?
HP1b chromo inh: 15.7%; BAZ2B block: -20.7%; GLS inh: -9.2%; JMJD2A Tudor inh: -0.8%; G9a block: 2.82µM*

What do the screens show for `CC(C)N1CCc2c(sc(NC(=O)c3ccc(S(=O)(=O)N4CCCCC4C)cc3)c2C(N)=O)C1` (centres undefined)?
HP1b chromo inh: 10.5%; BAZ2B block: 50.1µM*; GLS inh: 14.1%; JMJD2A Tudor inh: -20.3%; G9a block: -19.2%

What do the screens show for `COCC(C)NC(=O)CSc1nc2ccccc2n1CCc1ccccc1` (centres undefined)?
HP1b chromo inh: 28.2%; BAZ2B block: 35.5%; GLS inh: -1.7%; JMJD2A Tudor inh: -2.6%; G9a block: 70.8µM*

What do the screens show for `CCS(=O)(=O)N1CCN(C(C)CCc2ccccc2)CC1` (centres undefined)?
HP1b chromo inh: inconclusive; BAZ2B block: inconclusive; GLS inh: 10.9%; JMJD2A Tudor inh: 8.91µM*; G9a block: inconclusive

What do the screens show for `COC(=O)c1ccccc1NC(=O)C1CCCCC1C(=O)O` (centres undefined)?
HP1b chromo inh: 25.0%; BAZ2B block: -2.1%; GLS inh: -18.2%; JMJD2A Tudor inh: -17.3%; G9a block: inconclusive

How did CC(=O)NNc1[nH]c2c(c(=O)c1[N+](=O)[O-])c(=O)n(C)c(=O)n2C do in these assays?
HP1b chromo inh: 34.7%; BAZ2B block: inconclusive; GLS inh: 8.0%; JMJD2A Tudor inh: inconclusive; G9a block: inconclusive

How did COC(=O)/C=c1/s/c(=C(\C#N)C(=O)NCc2ccco2)n(-c2ccccc2)c1=O do in these assays?
HP1b chromo inh: 12.2%; BAZ2B block: -6.8%; GLS inh: 5.8%; JMJD2A Tudor inh: -5.6%; G9a block: 44.7µM*

What do the screens show for `Cc1ccc(S(=O)(=O)c2c(COC(=O)c3ccccc3Cl)c(-c3ccccc3)nn2C)cc1`?
HP1b chromo inh: 26.9%; BAZ2B block: 6.31µM*; GLS inh: 6.5%; JMJD2A Tudor inh: 1.2%; G9a block: -1.8%

How did Cn1c(C(=O)NCCN2CCc3ccccc3C2)cc2c(=O)n(C)c3ccccc3c21 do in these assays?
HP1b chromo inh: 31.0%; BAZ2B block: -23.3%; GLS inh: -12.1%; JMJD2A Tudor inh: -29.3%; G9a block: 44.7µM*

How did Cc1cc(Cl)c2oc(C(=O)NCCN3CCOC3=O)c(C)c2c1 do in these assays?
HP1b chromo inh: 31.3%; BAZ2B block: -15.4%; GLS inh: -3.6%; JMJD2A Tudor inh: -9.7%; G9a block: -4.4%

Results for Cc1ccc(N2CCN(/N=C/c3c(C)nn(-c4ccccc4)c3Cl)CC2)cc1 ?
HP1b chromo inh: 64.9%; BAZ2B block: 3.1%; GLS inh: -2.0%; JMJD2A Tudor inh: -1.6%; G9a block: 12.9%[59 µM]

Results for O=C(NC1CCCC1)C1CCN(C(=O)c2ccc(Cl)cc2)CC1 ?
HP1b chromo inh: 16.4%; BAZ2B block: 3.5%; GLS inh: -13.6%; JMJD2A Tudor inh: 4.2%; G9a block: -2.2%[59 µM]

Results for CCOc1ccc(CCNC(=O)c2cccc(S(=O)(=O)N3CC(C)OC(C)C3)c2)cc1OCC (centres undefined) ?
HP1b chromo inh: 23.5%; BAZ2B block: 9.0%; GLS inh: -8.5%; JMJD2A Tudor inh: -13.1%; G9a block: 2.7%[0.501 µM]
